# From paper PMC8384837, “Expanding the binding specificity for RNA recognition by a PUF domain”
# Assays:
# Assay in all cases: yeast three-hybrid, YBZ-1, SC-Leu-His + 0.5 mM 3-AT, 4 days
# Settings in all cases: tags: N-Gal4 AD-HA kept; label: inside an RPR1-promoter hybrid RNA with tandem MS2 sites; ssRNA
# PUM1 PUF domain R5-KAC = PUM1 PUF domain R5-KAC (Homo sapiens, UniProt Q14671 828-1176, C1007K;R1008A;Q1011C)
# Method in brief: (§1)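 A centromeric plasmid in strain YBZ-1 co-expressed Pumilio-1 PUF domain libraries, randomized at the three base-contacting residues of each repeat, with matching RNA elements; the strain carries a LexA–MS2 coat fusion and a HIS3 reporter. After four days on SC-Leu (input) or SC-Leu-His + 0.5 mM 3-AT (selection), the repeat regions were PCR-amplified and Illumina-sequenced. The interaction score is the log change in variant frequency from input to selection, using log2 and a pseudocount of 1 where absent.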
# PUM1 PUF domain R7-LTV = PUM1 PUF domain R7-LTV (Homo sapiens, UniProt Q14671 828-1176, S1079L;N1080T;E1083V)
# Method in brief: as §1
# PUM1 PUF domain R1-KCR = PUM1 PUF domain R1-KCR (Homo sapiens, UniProt Q14671 828-1176, S863K;R864C;Q867R)
# Method in brief: as §1
# PUM1 PUF domain R3-MFG = PUM1 PUF domain R3-MFG (Homo sapiens, UniProt Q14671 828-1176, C935M;R936F;Q939G)
# Method in brief: as §1
# PUM1 PUF domain R3-YRV = PUM1 PUF domain R3-YRV (Homo sapiens, UniProt Q14671 828-1176, C935Y;Q939V)
# Method in brief: as §1
# PUM1 PUF domain R3-FCR = PUM1 PUF domain R3-FCR (Homo sapiens, UniProt Q14671 828-1176, C935F;R936C;Q939R)
# Method in brief: as §1
# PUM1 PUF domain R3-LWK = PUM1 PUF domain R3-LWK (Homo sapiens, UniProt Q14671 828-1176, C935L;R936W;Q939K)
# Method in brief: as §1
# PUM1 PUF domain R5-RQD = PUM1 PUF domain R5-RQD (Homo sapiens, UniProt Q14671 828-1176, C1007R;R1008Q;Q1011D)
# Method in brief: as §1
# PUM1 PUF domain R6-FYM = molecular target: T1, PUM1 PUF domain R6-FYM (Homo sapiens, UniProt Q14671 828-1176, N1043F;Q1047M)
# T1 sequence: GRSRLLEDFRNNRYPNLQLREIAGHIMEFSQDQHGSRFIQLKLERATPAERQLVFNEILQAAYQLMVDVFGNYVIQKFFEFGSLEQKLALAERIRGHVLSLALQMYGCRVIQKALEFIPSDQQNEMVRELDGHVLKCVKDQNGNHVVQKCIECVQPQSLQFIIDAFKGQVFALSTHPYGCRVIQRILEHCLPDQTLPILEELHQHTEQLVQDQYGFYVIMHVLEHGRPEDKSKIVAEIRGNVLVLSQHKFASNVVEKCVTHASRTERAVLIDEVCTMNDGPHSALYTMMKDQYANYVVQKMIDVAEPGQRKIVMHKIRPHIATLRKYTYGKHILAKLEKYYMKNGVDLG
# Method in brief: as §1
# PUM1 PUF domain R3-VRN = PUM1 PUF domain R3-VRN (Homo sapiens, UniProt Q14671 828-1176, C935V;Q939N)
# Method in brief: as §1
# Chain of PUM1 PUF domain R7-LTV (Q14671 828-1176 S1079L/N1080T/E1083V): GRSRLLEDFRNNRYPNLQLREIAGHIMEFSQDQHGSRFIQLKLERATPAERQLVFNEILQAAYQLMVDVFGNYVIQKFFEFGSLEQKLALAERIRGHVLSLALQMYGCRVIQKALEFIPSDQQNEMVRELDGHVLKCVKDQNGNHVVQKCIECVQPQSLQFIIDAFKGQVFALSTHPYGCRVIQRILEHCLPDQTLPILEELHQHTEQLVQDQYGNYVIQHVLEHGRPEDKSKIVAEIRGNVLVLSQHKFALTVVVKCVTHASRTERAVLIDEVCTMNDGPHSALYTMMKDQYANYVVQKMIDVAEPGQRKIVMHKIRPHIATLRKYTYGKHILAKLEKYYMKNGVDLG
sequence,measurement,setting,value
GGCUAGAACUAGUGGAUCCCCCGGCGCCCGGCGGCUCGAGCCCGGGUAAGUGUUAAUAGUCUGCAUGCCGCCGGGCGCCAUGCCUGCAGGUCGACUCUAGAAAACAUG,binding signal,PUM1 PUF domain R5-KAC,3.67 log2 enrichment (interaction score)
GGCUAGAACUAGUGGAUCCCCCGGCGCCCGGCGGCUCGAGCCCGGGUAAGUUUAAAUAGUCUGCAUGCCGCCGGGCGCCAUGCCUGCAGGUCGACUCUAGAAAACAUG,binding signal,PUM1 PUF domain R7-LTV,4.94 log2 enrichment (interaction score)
GGCUAGAACUAGUGGAUCCCCCGGCGCCCGGCGGCUCGAGCCCGGGUAAGUGUAAAUUGUCUGCAUGCCGCCGGGCGCCAUGCCUGCAGGUCGACUCUAGAAAACAUG,binding signal,PUM1 PUF domain R1-KCR,5.43 log2 enrichment (interaction score)
GGCUAGAACUAGUGGAUCCCCCGGCGCCCGGCGGCUCGAGCCCGGGUAAGUGUAAGUAGUCUGCAUGCCGCCGGGCGCCAUGCCUGCAGGUCGACUCUAGAAAACAUG,binding signal,PUM1 PUF domain R3-MFG,5.73 log2 enrichment (interaction score)
same,binding signal,PUM1 PUF domain R3-YRV,4.59 log2 enrichment (interaction score)
same,binding signal,PUM1 PUF domain R3-FCR,5.77 log2 enrichment (interaction score)
GGCUAGAACUAGUGGAUCCCCCGGCGCCCGGCGGCUCGAGCCCGGGUAAGUGUAAUUAGUCUGCAUGCCGCCGGGCGCCAUGCCUGCAGGUCGACUCUAGAAAACAUG,binding signal,PUM1 PUF domain R3-LWK,5.28 log2 enrichment (interaction score)
same,binding signal,PUM1 PUF domain R3-MFG,4.71 log2 enrichment (interaction score)
same,binding signal,PUM1 PUF domain R3-YRV,0.78 log2 enrichment (interaction score)
same,binding signal,PUM1 PUF domain R3-FCR,1.6 log2 enrichment (interaction score)
GGCUAGAACUAGUGGAUCCCCCGGCGCCCGGCGGCUCGAGCCCGGGUAAGUGUAAAUGGUCUGCAUGCCGCCGGGCGCCAUGCCUGCAGGUCGACUCUAGAAAACAUG,binding signal,PUM1 PUF domain R1-KCR,2.46 log2 enrichment (interaction score)
GGCUAGAACUAGUGGAUCCCCCGGCGCCCGGCGGCUCGAGCCCGGGUAAGUGUCAAUAGUCUGCAUGCCGCCGGGCGCCAUGCCUGCAGGUCGACUCUAGAAAACAUG,binding signal,PUM1 PUF domain R5-RQD,3.67 log2 enrichment (interaction score)
same,binding signal,PUM1 PUF domain R5-KAC,4.63 log2 enrichment (interaction score)
GGCUAGAACUAGUGGAUCCCCCGGCGCCCGGCGGCUCGAGCCCGGGUAAGUGUAAAUAGUCUGCAUGCCGCCGGGCGCCAUGCCUGCAGGUCGACUCUAGAAAACAUG,binding signal,PUM1 PUF domain R3-LWK,3.42 log2 enrichment (interaction score)
same,binding signal,PUM1 PUF domain R6-FYM,2.99 log2 enrichment (interaction score)
same,binding signal,PUM1 PUF domain R3-MFG,2.43 log2 enrichment (interaction score)
same,binding signal,PUM1 PUF domain R3-YRV,0.2 log2 enrichment (interaction score)
same,binding signal,PUM1 PUF domain R3-VRN,3.59 log2 enrichment (interaction score)
GGCUAGAACUAGUGGAUCCCCCGGCGCCCGGCGGCUCGAGCCCGGGUAAGUGUAAAUCGUCUGCAUGCCGCCGGGCGCCAUGCCUGCAGGUCGACUCUAGAAAACAUG,binding signal,PUM1 PUF domain R1-KCR,7.51 log2 enrichment (interaction score)
